Assay results as given in PubChem BioAssay.
Calls of active or inactive are those of the source.

Test system: Wnt5a (protein binding on small-molecule microarray)
Test: Wnt5a binders on small-molecule microarray, primary screen, biophysical, 635/667 nm fluorescence (AID 1142);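 further: fluorescence read at 667 nm with signal to noise per printed feature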
Conditions: 635 nm fluorescence, higher = more signal

SMILES | composite z-score
COC(=O)[C@@H]1N=C(c2ccc(OCCCO)cc2)O[C@@H]1c1ccccc1 | -0.508
C=CCC(OC(C)=O)[C@@H]1[C@@H](N(Cc2cccc3ccccc23)C(=O)Cc2ccc(OC)cc2)c2cc(OCCCO)ccc2N1C(=O)c1ccc(-c2ccccc2)cc1 (stereo partly drawn) | -0.213
CC(C)[Si]1(C(C)C)OCc2cc(-c3ccc(-c4ccc(Cl)c(Cl)c4)o3)nc(-c3ccccc3)c21 | -0.345

Test system: not listed separately
Test: cell viability in Huh7 cells, primary screen, cytotoxicity control for HCV replication inhibitor project, CellTiter-Glo luminescence, basal, 48 h (AID 1143);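 further: Huh7 hepatoma cells carrying a hepatitis C replication reporter with no stimulus; test concentration not given here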
Conditions: Huh7 HCV replicon, higher = more signal, called active from +8 up or from −8 down

SMILES | z-score
C=CC[C@H](OC(=O)Nc1ccc(SC)cc1)c1ccc(O)c2ccccc12 | -6.78 (inactive)
O=C1O[C@@H](c2ccccc2)[C@@H](c2ccccc2)N2[C@@H](c3ccc(OCCO)cc3)[C@]3(C(=O)Nc4ccc(C#CC5=CCCCC5)cc43)[C@@H](C(=O)NC[C@H](O)c3ccccc3)[C@H]12 | -3.51 (inactive)
O=C1O[C@H](c2ccccc2)[C@H](c2ccccc2)N2[C@H]1[C@@H](C(=O)O)[C@]1(C(=O)Nc3ccc(C#CCCO)cc31)[C@H]2c1ccccc1OCCO | -0.873 (inactive)
CC(C)c1ccc(NN2C(C(O)c3ccc(C#N)cc3)C=CC3C(=O)N(c4ccccc4)C(=O)C32)cc1 (stereo not drawn) | -0.687 (inactive)
C[N+](C)(C)CCCC[C@@H]1NC(=O)[C@@H]2C[C@H](C(=O)NCCCCCCN)[C@H](c3cccc(OCCO)c3)N2C1=O | 0.279 (inactive)
CC(C)[Si]1(C(C)C)OCc2cc(C3CC3)nc(-c3ccc(Oc4ccccc4)cc3)c21 | -1.03 (inactive)
COCCOC(=O)N1C(=O)[C@@]2(c3cc(C#CC4(O)CCCCCC4)ccc31)[C@H](c1ccc(O)cc1)N1[C@H](c3ccccc3)[C@H](c3ccccc3)OC(=O)[C@H]1[C@@H]2C(=O)N1CCN(c2ncccn2)CC1 | -1.53 (inactive)
COC(=O)c1c(CC[C@@H](CO)NC(=O)N[C@@H](C)Cn2cc(-c3ccccn3)nn2)oc(C(C)=O)c1C(=O)OC | -2.77 (inactive)
CCOC(=O)[C@@H]1CCCCN1C(=O)C(=O)OC | 0.474 (inactive)
CN(C)c1ccc(C(O)C2C=CC3C(=O)NC(=O)C3N2Nc2ccccn2)cc1 (stereo not drawn) | 1 (inactive)
CC#CCO[Si](C#Cc1ccccc1)(C(C)C)C(C)C | -1.35 (inactive)
CC(=O)N1CC2(CC2)CC1c1ccccc1 (stereo not drawn) | -0.283 (inactive)
COCCOC(=O)N1C(=O)[C@@]2(c3cc(C#CCC(C(=O)OC)C(=O)OC)ccc31)[C@H](c1ccc(OCCO)cc1)N1[C@H](c3ccccc3)[C@H](c3ccccc3)OC(=O)[C@H]1[C@@H]2C(=O)N1CCc2cc(OC)c(OC)cc2C1 | -1.35 (inactive)
C=CCC(OC(C)=O)[C@@H]1[C@@H](N(Cc2cccc3ccccc23)C(=O)Cc2ccc(F)cc2)c2cc(OCCCO)ccc2N1C(=O)c1ccc2ccccc2c1 (stereo partly drawn) | -0.156 (inactive)
CN1C2C=C(CCCO)C(C3C(=O)N(C(N)=O)C(=O)C32)C1C1CC1 (stereo not drawn) | -0.122 (inactive)
CCCN1C(=O)[C@]2(Cc3ccccc31)N=C(c1ccc(OCCCO)cc1)O[C@@H]2c1ccccc1 | -5.07 (inactive)
NCCCCCNC(=O)[C@@H]1C[C@@H]2C(=O)N[C@@H](CCCCN)C(=O)N2[C@@H]1c1ccc(O)cc1 | -0.308 (inactive)
Cc1ccc(C(C)CC(O)C2C=CC3C(=O)N(c4ccccc4)C(=O)C3N2Nc2ccccc2)o1 (stereo not drawn) | -2.95 (inactive)

SMILES | z-score
CCCNC(=O)[C@@H]1c2ccccc2C(=O)N(Cc2ccc(OC(F)(F)F)cc2)[C@H]1c1ccc(CO)cc1 | -0.88 (inactive)
CC(C)C(CO)N1C(=O)[C@@H]2[C@H]3C(=O)OCC=C[C@H]3OC23C=CCN(c2ccc(Cl)cc2)C(=O)[C@@H]13 (stereo partly drawn) | -0.755 (inactive)
CC(C)c1ccc(NN2C(C(O)c3ccc(F)cc3)C=CC3C(=O)N(c4ccccc4)C(=O)C32)cc1 (stereo not drawn) | -0.953 (inactive)
OCCCC1=CC(c2ccc(CN3CCCC3)cc2)N(Cc2cc3c(cc2Br)OCO3)CC1 (stereo not drawn) | -1.1 (inactive)
COc1cc2c(cc1O)C(c1cccs1)N(Cc1cc3c(cc1Br)OCO3)CC2 (stereo not drawn) | -4.04 (inactive)
CCCNC(=O)[C@@]1(Sc2ccc(C)cc2)CC(=O)N(C2Cc3ccccc3C2)[C@@H]1c1ccc(CO)cc1I | -0.812 (inactive)
CC(C)=C1C(=O)C(c2ccccc2)=C2CN3C(=O)N(CCc4ccccc4)C(=O)[C@]3(Cc3ccc(C(F)(F)F)cc3)[C@H]21 | -0.28 (inactive)
COc1cccc(C)c1NC(=O)O[C@H]1[C@H](OC(=O)Nc2ccccc2-c2ccccc2)[C@H](OC(=O)Nc2ccccc2-c2ccccc2)[C@@H](OC)O[C@@H]1CO | -3.45 (inactive)
COCCCNC(=O)[C@@]1(CCC(=O)OC(C)(C)C)N=C(c2ccc(OCCCO)cc2)O[C@H]1c1ccccc1N=[N+]=[N-] | -0.61 (inactive)
COc1cc2c(cc1O)C(c1ccc(CN3CCCC3)cc1)N(Cc1cc3c(cc1Br)OCO3)CC2 (stereo not drawn) | -3.59 (inactive)
CCCC[C@@H](O)C1=C(COC)C[C@H]2C(=O)N(C)C(=O)[C@H]2[C@H]1CO | -1.61 (inactive)
COC(=O)C(CC#Cc1ccc2c(c1)[C@]1(C(=O)N2)[C@H](c2ccc(O)cc2)N2[C@H](c3ccccc3)[C@H](c3ccccc3)OC(=O)[C@H]2[C@@H]1C(=O)NC[C@H](O)c1ccccc1)C(=O)OC | -0.075 (inactive)
COC(=O)C1=CC(CCCO)=CC(c2ccc(CN3CCCC3)cc2)N(Cc2cccc(OC(F)(F)F)c2)C=C1C(=O)OC (stereo not drawn) | -2.24 (inactive)
NC(=O)NCC#Cc1ccc2c(c1)[C@]1(C(=O)N2)[C@H](c2ccccc2OCCO)N2[C@H](c3ccccc3)[C@H](c3ccccc3)OC(=O)[C@H]2[C@@H]1C(=O)O | -1.22 (inactive)
COC(=O)[C@@H]1N=C(c2ccc(OCCCO)cc2)O[C@@H]1c1ccccc1 | -1.64 (inactive)
C=CCC(OC(C)=O)[C@@H]1[C@@H](N(Cc2cccc3ccccc23)C(=O)Cc2ccc(OC)cc2)c2cc(OCCCO)ccc2N1C(=O)c1ccc(-c2ccccc2)cc1 (stereo partly drawn) | -1.22 (inactive)
CC(C)[Si]1(C(C)C)OCc2cc(-c3ccc(-c4ccc(Cl)c(Cl)c4)o3)nc(-c3ccccc3)c21 | -0.243 (inactive)
